Screening results deposited in PubChem BioAssay by National Center for Advancing Translational Sciences (NCATS).
Hits are enriched below; roughly 2.7% of the tested compounds scored in any of these assays.
12-LOX inh: blocks human arachidonate 12S-lipoxygenase; P18054; purified 12hLO, xylenol orange hydroperoxide absorbance; Potency, µM (doses to about 108 µM), for inactives: at the top dose activity change, negative = inhibition, usual class: inhibitors; 580,000 tested, 1.1% active; note: potency is the fitted concentration of half-maximal effect; % is set by controls: 0 for no effect and ±100 for the full control effect
Target sequence (P18054 whole entry, looked up): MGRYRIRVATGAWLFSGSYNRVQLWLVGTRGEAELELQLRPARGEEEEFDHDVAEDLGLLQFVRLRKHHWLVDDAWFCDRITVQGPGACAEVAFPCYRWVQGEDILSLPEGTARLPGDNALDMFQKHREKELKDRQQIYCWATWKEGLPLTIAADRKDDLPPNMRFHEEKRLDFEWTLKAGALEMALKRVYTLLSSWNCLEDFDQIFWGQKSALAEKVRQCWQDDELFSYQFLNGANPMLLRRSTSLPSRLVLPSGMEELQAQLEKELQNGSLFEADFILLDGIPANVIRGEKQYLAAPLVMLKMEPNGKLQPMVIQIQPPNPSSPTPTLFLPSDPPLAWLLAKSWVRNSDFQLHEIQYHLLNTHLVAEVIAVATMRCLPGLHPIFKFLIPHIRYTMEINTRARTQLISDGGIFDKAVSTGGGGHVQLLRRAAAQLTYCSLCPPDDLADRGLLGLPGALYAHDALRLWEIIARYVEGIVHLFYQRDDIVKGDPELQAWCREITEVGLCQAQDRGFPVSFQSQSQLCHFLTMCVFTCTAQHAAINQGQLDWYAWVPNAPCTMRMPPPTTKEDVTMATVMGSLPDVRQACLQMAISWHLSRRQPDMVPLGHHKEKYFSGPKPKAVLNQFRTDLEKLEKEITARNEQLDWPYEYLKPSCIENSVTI
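Purified human 12hLO at 150 nM in 25 mM Hepes, 0.01% Triton X-100, pH 7.0, preincubated 15 min at room temperature with compound. Reaction started with 40 uM arachidonic acid, 30 min at room temperature. Hydroperoxide measured by Fe-xylenol orange, 573/405 nm absorbance ratio.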
LDHA inh: blocks human lactate dehydrogenase A; purified LDHA, NADH/diaphorase-resazurin fluorescence; hits give low values; activity change, % (values are at about 110 or 230 µM); 480,000 tested, 0.15% active; in the data active = activity change below about -30%; inconclusive = mostly about -25% to -30%;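 note: plate controls were DMSO wells for no effect and wells without enzyme for full effect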
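Remaining NADH was detected by diaphorase (0.133 mg/mL) converting 37 µM resazurin to fluorescent resorufin, read at 0 and 20 minutes. The preceding 5-minute room-temperature reaction used 2 nM LDHA, 0.2 mM sodium pyruvate and 0.06 mM NADH at pH 7.4.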
ERG-DNA inh: ERG Ets/DNA interaction inhibition; Potency, µM (highest dose often 76.9 µM), inactives show at the top dose FP activity, negative = inhibition, actives largely listed as inhibitors; 370,000 tested, 0.028% active; fluorescence polarization, His-ERG Ets domain / labelled DNA; P11308; AID 624246; active = well fitted inhibition curve with a large enough effect in the polarisation, with a control signal flat; inconclusive = small, poorly fitted or top-dose-only effect, or effect the other way, or a change in a side signal; inactive = no such curve, though single readings can be large or run the other way; the % refers to the polarisation;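 note: polarization taken with two DNA probes labelled with fluorescein and Texas red; potency is the fitted concentration of half-maximal effect; % of control where 0% means no effect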
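His-tagged ERG Ets domain (1 uM in the protein solution; 300mM KCl, 50mM Tris-HCl, 1mM EDTA, 1mM DTT, pH 7.5) received compound, then a probe mix of 5 nM fluorescein-DNA and 100nM Texas-615-DNA. Fluorescence polarization was read for both dyes.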
A549 viability: A549 cytotoxicity, counter-screen for Nrf2 inhibitors; Potency, µM (series often up to 46 µM), inactives show top-dose activity change, negative = cytotoxicity, usual class: inhibitors; 390,000 tested, 0.16% active; AID 504648; A549 ARE-Fluc cells, CellTiter-Fluor viability, 18-24 h; note: potency is the fitted concentration of half-maximal effect; % is set by controls: 0 for no effect and ±100 for the full control effect
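A549 ARE_Fluc cells in 5% FBS OPTI-MEM were exposed to compounds in concentration-response for 18-24 h at 37 deg C. Viability was read by CellTiter-Fluor fluorescence (Ex 405/Em 525) after 30 min, before the luciferase read.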
Nrf2 ARE act: activators of Nrf2 (ARE) signaling | AREc32 ARE-luciferase reporter (MCF7-derived line), luminescence, 24 h | Potency, µM (doses to about 46.1 µM), without a hit: top-dose activation, actives largely listed as activators | 410,000 tested, 0.31% active | AID 624171; note: potency is the fitted concentration of half-maximal effect; % of control where 0% means no effect; nearly all actives have a fitted effect of over 65% in size
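Luciferase luminescence (Steady-Glo, 30 min at room temperature) served as the read-out of ARE activation in AREc32 cells treated with compounds for 24 hr at 37 deg C.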
Nrf2 block: inhibitors of Nrf2 signaling | A549 ARE-Fluc reporter, luciferase luminescence, 18-24 h | Potency, µM (doses to about 46 µM), inactives show top-dose activity change, negative = inhibition, most hits filed as inhibitors | 360,000 tested, 2.1% active | AID 504444; note: potency is the fitted concentration of half-maximal effect; % is set by controls: 0 for no effect and ±100 for the full control effect; nearly all actives have a fitted effect of over 60% in size
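Quantitative HTS in A549 cells stably bearing an antioxidant response element-firefly luciferase construct. Inhibition of Nrf2-driven transcription was scored by luminescence after 18-24 h of compound exposure at 37 °C.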
* = called active by the depositor; ? = inconclusive; . = no result given; [ ] = dose if it differs, or a comment. Unless noted, calls come from the whole dose curve; as a rule, active = well fitted curve in the direction sought with a large enough effect; inconclusive = small, poorly fitted or top-dose-only effect, or another doubt; inactive = no such curve, though single readings can be large; an effect the other way counts as inactive or inconclusive.

SMILES | 12-LOX inh | LDHA inh | ERG-DNA inh | A549 viability | Nrf2 ARE act | Nrf2 block
COc1ccc(NC(=O)c2cc3c(Cl)nc4ccccc4c3s2)cc1OC | -8.1% | 2.4 | . | -28.0% | -0.7% | 10.3µM*
CC(C)C(=O)NCc1ccc(-c2nc3ccccc3s2)cc1 | ? | -9.3 | . | . | . | .
c1ccc(Cn2c(-c3ccccc3)c[n+]3c2SCCC3)cc1 | 15.7% | 1.8 | 0.5% | 0.8% | 0.0% | 8.2µM*
CCC1CN(C(=O)NCc2ccc(F)cc2)c2cc(C)ccc2O1 (stereo not drawn) | 1.2% | 0.6 | 2.3% | ? | -0.2% | 20.6µM*
N#Cc1nc(-c2ccco2)oc1N1CCC(C(=O)NC2CCCCCCC2)CC1 | ? | 7.3 | . | . | . | .
CC(C)N(C(=O)[C@H]1C[C@H](CC(=O)NCCCN(C)C)C(=O)N2CCc3c([nH]c4cc(CCC(=O)N(C)C)ccc34)[C@]12C)C(C)C | -8.8% | -2.3 | 16.5% | -3.1% | -0.9% | 1.3%
COc1ccc(C2NCCc3c2[nH]c2ccccc32)cc1CSc1nc2ccccc2s1 (stereo not drawn) | 31.6µM* | 0.5 | -1.0% | 20.4% | 4.5%[9.22 µM] | 10.7%
COC(=O)C1=C(C)N(Cc2ccccc2)C(=S)NC1c1ccc(Cl)cc1 (stereo not drawn) | 35.5µM* | . | . | . | . | .
CN1CCN(C(=O)CCN2C(=O)/C(=C/c3cccc(Br)c3)SC2=S)CC1 | ? | 15.5 | 91.5% | 0.1% | ? | ?
COc1cc(-c2cc(C(=O)NCc3ccco3)c3ccccc3n2)cc(OC)c1OC | ? | 0.1 | 6.1% | 14.0% | 8.2% | -29.4%
Cc1cc(C)nc(NS(=O)(=O)c2ccc(NC(=O)c3cc4c(=O)n5cccc(C)c5nc4n3C)cc2)n1 | . | -0.2 | -3.5% | -13.0% | 0.1% | 23.1µM*
CC(/C=C/c1ccccc1)=N/Nc1ccc([N+](=O)[O-])cc1 | ? | 0.7 | . | . | . | .
O=[N+]([O-])c1ccc(N/N=C/c2c[nH]c3ccccc23)c(S(=O)(=O)Nc2ccccc2Cl)c1 | ? | 2.3 | . | . | . | .
CCNc1nc2c(c(=O)n(C)c(=O)n2C)n1Cc1ccc(Cl)cc1 | -17.5% | 1.8 | -1.3% | -5.3% | -0.2% | 9.2µM*
C/C(=N/Nc1ccc([N+](=O)[O-])cc1)c1ccncc1 | 35.5µM* | 4.2 | . | . | . | .
O=Cc1ccc(OCc2ccc(Cl)cc2)c(Br)c1 | ? | 5.6 | . | . | . | .
Cc1ccc2oc(=O)c(/C=C(\O)c3ccccc3)nc2c1 | ? | 2.3 | 6.7% | -8.0% | 14.1µM* | -8.7%
Cc1ccccc1N(C(=O)c1cccs1)c1nc2ccccc2s1 | -8.9% | -1.0 | -2.8% | 12.4% | 1.6% | 2.6%
COc1cc(CNc2ccc(N3CCN(C(C)=O)CC3)cc2)ccc1OCc1ccc(F)cc1 | ? | 15.4 | -2.4% | -18.9% | 13.0% | 16.4µM*
Cc1ccc(NC(=O)C2CCN(c3cc(C(F)(F)F)ncn3)CC2)cc1Cl | 9.4% | . | . | . | . | .
COc1ccc(NC(=O)c2oc3ccccc3c2NC(=O)c2cc3ccccc3o2)cc1 | -14.6% | 5.9 | -0.5% | 3.1% | 1.2% | 4.3%
O=S1(=O)CCN(C2CCCCC2)c2c(F)nc(F)c(F)c21 | ? | -22.0 | . | . | . | .
CN(Cc1ccccc1)C1CCN(Cc2ccc(F)cc2)CC1 | ? | 0.8 | . | . | . | .
COc1ccc(NC(=O)c2c(C)noc2C(C)C)cc1OC(F)F | ? | 16.4 | . | . | . | .
CCOc1cc(C=O)cc(Br)c1OC(=O)c1ccc(OC)cc1 | ? | 7.9 | . | . | . | .
SMILES | 12-LOX inh | LDHA inh | ERG-DNA inh | A549 viability | Nrf2 ARE act | Nrf2 block
O=C(N/C(=C/c1cccc(Br)c1)c1nc(=S)[nH][nH]1)c1ccccc1 | 35.5µM* | -0.4 | -3.8% | -3.1% | ? | 4.8%
CCC(CC)C(=O)NCc1ccc2c(c1)cc(C)n2C | 0.0% | 1.7 | -6.1% | ? | 0.2% | ?
O=S(=O)(c1ccc2c(c1)OCCO2)c1nc(-c2ccccc2F)oc1N1CCOCC1 | ? | 2.3 | . | . | . | .
Cc1ccc(-c2nn3c(C)nnc3c3ccccc23)cc1S(=O)(=O)NC(C)(C)CO | 0.9% | -2.3 | -8.2% | ? | ? | 11.6µM*
Cc1cc(C)nc(Nc2nc3ccccc3o2)n1 | -6.5% | 2.1 | 4.0% | 13.7% | 3.3% | ?
CC(NC(=O)CNC(=O)c1cccs1)c1ccc2ccccc2c1 (stereo not drawn) | ? | -2.6 | . | . | . | .
FC(F)(F)c1cccc(NC(=S)NCc2cccs2)c1 | ? | 4.0 | . | . | . | .
O=C(COC(=O)c1cccnc1Nc1cccc(C(F)(F)F)c1)NCc1ccco1 | ? | -6.7 | . | . | . | .
Cn1c(O)c(N=Nc2ccccc2)c2ccccc21 | -71.8% | 9.9 | 3.2% | 3.0% | 10.6% | ?
O=C(NC1(O)C(=O)c2ccccc2C1=O)c1c(Cl)cccc1Cl | ? | 1.6 | ? | 3.5% | 17.2% | -28.4%
CCCc1ccc(C(C)NC(=S)NC2CCCCC2)cc1 (stereo not drawn) | 35.5µM* | 0.6 | 1.0% | 10.3% | 1.7% | -82.3%
Cc1ccc(OCc2nc(C)c(C(=O)Nc3ccc(C)cc3C)s2)cc1 | 35.7% | -7.6 | . | . | . | .
Cc1ccc2c(CSc3ncn[nH]3)cc(=O)oc2c1 | ? | 3.7 | . | . | . | .
COc1ccc(C(CC(=O)N2CCCCC2)c2c(OC)cc(OC)c3c(-c4ccccc4)cc(=O)oc23)cc1 (stereo not drawn) | 39.8µM* | 0.3 | 9.1% | ? | 5.0% | ?
Cc1cc2ccccc2n1CCNC(=O)C(C)(C)C | ? | -0.9 | 22.4µM* | 3.4% | 0.5% | 14.0%
C(#Cc1ccccc1)C[N+]1(CC#Cc2ccccc2)CCCCC1 | -1.0% | -3.8 | -5.0% | -18.5% | 0.4% | 11.6µM*
Cc1c(Cl)cccc1NC(=O)COC(=O)c1c2c(nc3ccccc13)CCN(Cc1ccccc1)C2 | -12.0% | -0.4 | 11.3% | ? | -0.4% | 20.6µM*
Cc1nnc(NC(=O)c2ccc(S(=O)(=O)N(C)Cc3ccccc3)cc2)o1 | . | -4.7 | -10.7% | -23.2% | -1.9% | 18.4µM*
Cc1cccc(NS(=O)(=O)c2ccc3c(c2)CC(C)N3C(=O)C2CCC2)c1C (stereo not drawn) | -8.8% | 1.9 | -1.4% | -3.9% | -0.2% | ?
COc1ccc(NC(=O)C2CC(=O)N/C(=N/N=C/c3ccco3)S2)cc1 (stereo not drawn) | 216.2% | -3.1 | -6.4% | 10.1% | 2.51µM* | ?
CN(C)CC(C(=O)c1ccccc1)c1ccccc1 (stereo not drawn) | -8.9% | -1.6 | 0.3% | -10.0% | ? | 9.6%
CCc1ccc(-n2cc(-c3ccc([N+](=O)[O-])cc3)[nH]c2=S)cc1 | -20.0% | -10.6 | -1.8% | ? | 1.9% | -3.6%
